# Data taken from PubChem BioAssay.
# The other results are listed elsewhere or left out. A number with no mark means an inactive call. Calls of active or inactive are those of the source.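 The calls were made as follows, unless noted: active = mean inhibition of the triplicate above the hit cutoff set for the earlier primary screen (cut at about 25% in these data); inactive = the rest.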
# Legend:
# [1] = biological target: Platelet-activating factor acetylhydrolase (Homo sapiens) (UniProt Q13093); assay: pPAFAH (PLA2G7) enzyme inhibitors, confirmation, biochemical, fluorescence polarization, human (AID 463230); settings: recombinant pPAFAH, FP-Rh probe fluorescence polarization; at 3.39 µM; stronger effect = higher value;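 also: 0% = enzyme with DMSO and 100% = wells lacking pPAFAH enzyme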
# Chain of Platelet-activating factor acetylhydrolase (Homo sapiens) (Q13093 whole entry, looked up): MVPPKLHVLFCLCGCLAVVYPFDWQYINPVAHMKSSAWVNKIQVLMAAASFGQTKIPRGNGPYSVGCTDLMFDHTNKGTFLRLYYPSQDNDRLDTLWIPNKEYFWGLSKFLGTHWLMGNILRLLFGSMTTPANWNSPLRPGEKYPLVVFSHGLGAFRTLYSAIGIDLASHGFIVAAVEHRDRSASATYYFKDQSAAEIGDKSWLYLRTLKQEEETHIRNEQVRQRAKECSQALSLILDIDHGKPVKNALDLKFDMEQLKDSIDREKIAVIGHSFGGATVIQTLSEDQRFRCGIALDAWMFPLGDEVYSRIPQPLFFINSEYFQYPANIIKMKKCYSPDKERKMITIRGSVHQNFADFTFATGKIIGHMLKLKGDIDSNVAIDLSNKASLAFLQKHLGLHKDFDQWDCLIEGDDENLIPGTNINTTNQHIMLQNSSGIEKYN
# [2] = biological target: Serine protease HTRA1 (Homo sapiens) (UniProt Q92743); assay: HTRA1 protease inhibitors, retest, confirmation, biochemical, fluorescence polarization (AID 540248;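 active = mean inhibition over three repeats above a set limit taken from the earlier primary screen, cut at about 37% in these data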;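 also: 0% = HTRA1 with DMSO and 100% = wells lacking HTRA1; inhibitors block probe binding so polarization drops and inhibition rises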); settings: recombinant HTRA1, FP-rhodamine activity-based probe, at 5.96 µM, stronger effect = higher value
# [3] = biological target: Protein-arginine deiminase type-4 (Homo sapiens) (UniProt Q9UM07); assay: human PAD4 inhibitors, confirmation, biochemical, fluorescence polarization (AID 488796;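 active = mean inhibition across replicates above the hit cutoff set by the earlier primary screen, cut at about 15% in these data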;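 also: inhibitors block active-site labeling by the probe so polarization falls; 0% = PAD4 with probe and DMSO and 100% = probe without PAD4 enzyme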); settings: recombinant PAD4, RCA probe fluorescence polarization; at 6.36 µM; stronger effect = higher value
# Chain of Protein-arginine deiminase type-4 (Homo sapiens) (Q9UM07 whole entry, looked up): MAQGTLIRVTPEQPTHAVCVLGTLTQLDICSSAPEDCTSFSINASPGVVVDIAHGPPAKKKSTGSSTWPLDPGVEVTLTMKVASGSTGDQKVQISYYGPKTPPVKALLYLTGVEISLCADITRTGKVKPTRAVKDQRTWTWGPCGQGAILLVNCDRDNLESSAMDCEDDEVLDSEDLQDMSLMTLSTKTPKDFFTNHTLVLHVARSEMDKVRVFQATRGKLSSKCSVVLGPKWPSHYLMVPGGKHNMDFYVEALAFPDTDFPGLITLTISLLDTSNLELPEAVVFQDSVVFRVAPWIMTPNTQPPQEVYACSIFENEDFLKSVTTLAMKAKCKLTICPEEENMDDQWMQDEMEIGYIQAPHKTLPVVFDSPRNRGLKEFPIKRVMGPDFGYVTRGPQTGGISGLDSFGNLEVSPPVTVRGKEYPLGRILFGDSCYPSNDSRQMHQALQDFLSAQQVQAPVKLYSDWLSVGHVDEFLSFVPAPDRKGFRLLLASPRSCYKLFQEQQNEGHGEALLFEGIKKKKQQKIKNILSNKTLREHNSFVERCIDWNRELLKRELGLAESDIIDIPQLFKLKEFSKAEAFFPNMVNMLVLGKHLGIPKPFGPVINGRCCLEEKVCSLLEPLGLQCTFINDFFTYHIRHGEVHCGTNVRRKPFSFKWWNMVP
# [4] = biological target: Insulin-degrading enzyme (Homo sapiens) (UniProt P14735); assay: human IDE inhibitors in live cells, confirmation, fluorescence polarization, HEK cells, FAbetaB substrate (AID 435028;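 active = mean inhibition across triplicate wells above the cutoff set by the earlier primary insulin-degrading enzyme screen, cut at about 16% in these data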;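 also: 0% = DMSO wells and 100% = 60 µM reference IDE inhibitor Ii1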); settings: FAbetaB cleavage, at 5.59 µM, stronger effect = higher value
# Chain of Insulin-degrading enzyme (Homo sapiens) (P14735 whole entry, looked up): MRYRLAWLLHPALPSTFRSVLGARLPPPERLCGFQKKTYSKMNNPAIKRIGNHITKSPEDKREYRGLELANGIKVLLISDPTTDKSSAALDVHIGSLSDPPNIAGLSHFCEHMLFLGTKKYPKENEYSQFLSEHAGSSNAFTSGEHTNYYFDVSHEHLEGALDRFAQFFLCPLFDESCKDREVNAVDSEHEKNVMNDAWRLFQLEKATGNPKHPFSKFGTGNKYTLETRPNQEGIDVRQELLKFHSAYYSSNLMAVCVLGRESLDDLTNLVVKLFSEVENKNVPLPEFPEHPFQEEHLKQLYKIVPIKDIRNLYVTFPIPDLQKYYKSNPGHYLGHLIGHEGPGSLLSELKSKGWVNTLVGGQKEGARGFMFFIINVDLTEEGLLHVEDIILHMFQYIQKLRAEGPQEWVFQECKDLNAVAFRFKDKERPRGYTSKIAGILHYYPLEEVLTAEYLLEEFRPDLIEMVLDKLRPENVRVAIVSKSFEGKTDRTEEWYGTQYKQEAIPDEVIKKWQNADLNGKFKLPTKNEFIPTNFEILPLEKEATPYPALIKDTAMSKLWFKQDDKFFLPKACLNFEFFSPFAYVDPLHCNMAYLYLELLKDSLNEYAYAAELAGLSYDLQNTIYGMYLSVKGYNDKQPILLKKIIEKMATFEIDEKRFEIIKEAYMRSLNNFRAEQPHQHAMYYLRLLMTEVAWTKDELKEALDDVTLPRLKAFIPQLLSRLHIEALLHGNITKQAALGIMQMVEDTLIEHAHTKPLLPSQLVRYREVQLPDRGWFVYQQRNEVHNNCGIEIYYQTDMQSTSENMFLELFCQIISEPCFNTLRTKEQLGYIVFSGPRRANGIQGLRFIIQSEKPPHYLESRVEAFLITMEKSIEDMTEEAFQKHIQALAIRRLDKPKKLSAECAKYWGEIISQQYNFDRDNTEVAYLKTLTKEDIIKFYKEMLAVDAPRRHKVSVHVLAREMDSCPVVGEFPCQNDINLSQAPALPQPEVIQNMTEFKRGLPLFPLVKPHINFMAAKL
# [5] = cytotoxicity in HEK cells, cytotoxicity control for IDE inhibitor project, cell-based, luminescence (AID 449730; in the data active = inhibition above about 22%;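 also: 0% = vehicle wells and 100% = reference cytotoxic drug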); settings: HEK293 cytotoxicity, ATP luminescence; at 5.59 µM; stronger effect = higher value
# [6] = biological target: Toll-like receptor 9 (Homo sapiens) (UniProt Q9NR96); assay: TLR9-MyD88 association inhibitors, retest, confirmation, cell-based, CHO, BLA complementation, fluorescence, triplicate (AID 540250;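 active = mean inhibition across three repeats above about 21% taken from the earlier screen, limit read from the data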;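 also: blue over green emission ratio reports constitutive TLR9 MyD88 association via BLA complementation; 0% = DMSO vehicle wells and 100% = clavulanate BLA inhibitor wells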); settings: CCF4 FRET ratio, at 4.98 µM, stronger effect = higher value
# Chain of Toll-like receptor 9 (Homo sapiens) (Q9NR96 whole entry, looked up): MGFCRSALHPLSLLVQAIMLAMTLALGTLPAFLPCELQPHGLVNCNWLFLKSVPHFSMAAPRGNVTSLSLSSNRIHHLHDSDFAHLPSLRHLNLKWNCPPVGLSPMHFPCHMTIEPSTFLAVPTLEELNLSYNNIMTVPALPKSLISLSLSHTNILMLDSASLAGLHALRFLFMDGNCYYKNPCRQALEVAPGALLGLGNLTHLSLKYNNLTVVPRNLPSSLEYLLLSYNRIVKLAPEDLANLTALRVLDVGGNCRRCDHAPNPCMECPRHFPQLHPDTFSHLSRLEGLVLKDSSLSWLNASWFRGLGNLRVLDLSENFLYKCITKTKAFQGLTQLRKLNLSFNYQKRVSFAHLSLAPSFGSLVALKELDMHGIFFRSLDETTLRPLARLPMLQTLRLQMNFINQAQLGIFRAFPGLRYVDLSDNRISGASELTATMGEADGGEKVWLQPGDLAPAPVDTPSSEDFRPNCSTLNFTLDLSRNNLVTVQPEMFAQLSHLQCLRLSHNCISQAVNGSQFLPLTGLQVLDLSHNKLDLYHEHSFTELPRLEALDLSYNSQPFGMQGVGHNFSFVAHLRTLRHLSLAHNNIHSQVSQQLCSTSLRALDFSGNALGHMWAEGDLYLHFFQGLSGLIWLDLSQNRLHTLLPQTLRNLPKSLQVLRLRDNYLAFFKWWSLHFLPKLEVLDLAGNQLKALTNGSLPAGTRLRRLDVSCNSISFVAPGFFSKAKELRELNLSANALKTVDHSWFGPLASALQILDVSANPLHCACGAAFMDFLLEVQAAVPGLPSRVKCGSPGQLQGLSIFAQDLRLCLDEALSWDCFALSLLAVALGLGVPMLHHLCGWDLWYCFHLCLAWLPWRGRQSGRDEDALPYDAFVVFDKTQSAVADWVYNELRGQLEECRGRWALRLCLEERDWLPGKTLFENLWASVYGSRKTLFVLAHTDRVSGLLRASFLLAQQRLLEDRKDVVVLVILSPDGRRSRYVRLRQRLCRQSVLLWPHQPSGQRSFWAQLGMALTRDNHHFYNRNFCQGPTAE
# [7] = beta-lactamase reporter inhibitors in CHO cells, artefact control for TLR9-MyD88 binding inhibitor project, cell-based, fluorescence (AID 540251;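 active = mean inhibition above a 50% cutoff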;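 also: counterscreen of TLR9-MyD88 hits on CMV-driven BLA in CHO-K1 cells; 0% = DMSO alone and 100% = clavulanate blocking BLA; higher means less blue over green ratio so more BLA blockade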); settings: CHO-BLA cells, CCF4 FRET ratio, at 4.98 µM, stronger effect = higher value
# [8] = CHO cell viability loss – luminescence, single concentration, cytotoxicity control for TLR9-MyD88 binding inhibitor project (AID 588336; in the data active = inhibition above about 11%); settings: TLR9-MyD88 CHO cells cytotoxicity, at 4.98 µM, stronger effect = higher value
# [9] = biological target: Receptor-interacting serine/threonine-protein kinase 2 (Homo sapiens) (UniProt O43353); assay: NOD2-RIPK2 binding disruptors, retest, confirmation, fluorescence, CHO cells, BLA complementation, triplicate (AID 624370;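 active = mean inhibition across replicates above a set limit taken from the earlier primary screen, cut at about 21% in these data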;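 also: 0% = DMSO-only wells and the high end = clavulanate BLA-blocked wells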); settings: CCF4 FRET, at 4.98 µM, stronger effect = higher value
# Chain of Receptor-interacting serine/threonine-protein kinase 2 (Homo sapiens) (O43353 whole entry, looked up): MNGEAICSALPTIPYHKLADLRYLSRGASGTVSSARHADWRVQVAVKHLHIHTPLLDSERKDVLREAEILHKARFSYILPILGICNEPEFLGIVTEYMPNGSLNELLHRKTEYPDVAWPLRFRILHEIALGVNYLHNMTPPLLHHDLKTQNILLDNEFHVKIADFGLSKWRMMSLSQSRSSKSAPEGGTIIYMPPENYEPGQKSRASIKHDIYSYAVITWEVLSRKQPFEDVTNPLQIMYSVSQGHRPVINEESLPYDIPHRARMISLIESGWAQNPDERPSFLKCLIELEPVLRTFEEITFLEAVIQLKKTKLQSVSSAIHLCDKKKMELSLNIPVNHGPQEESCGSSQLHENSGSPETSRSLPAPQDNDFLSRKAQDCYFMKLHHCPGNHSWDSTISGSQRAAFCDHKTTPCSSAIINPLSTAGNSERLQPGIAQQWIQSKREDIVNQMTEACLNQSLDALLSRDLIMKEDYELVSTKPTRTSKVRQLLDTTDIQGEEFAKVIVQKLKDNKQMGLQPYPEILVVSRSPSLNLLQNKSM
# [10] = beta-lactamase reporter inhibitors in CHO cells, confirmation, artefact control for NOD2-RIPK2 interaction inhibitor project, cell-based, CHO-K1 CMV-bla, CCF4 FRET, fluorescence (AID 624371;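 active = mean inhibition above the low-control mean inhibition plus three low-control SD, cut at about 11% in these data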;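 also: 0% = DMSO only wells and 100% = clavulanate high control wells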); settings: CCF4 FRET ratio, counterscreen, at 4.98 µM, stronger effect = higher value
# [11] = biological target: Platelet-activating factor acetylhydrolase IB subunit alpha1 (Homo sapiens) (UniProt Q15102); assay: PAFAH1B3 enzyme inhibitors, confirmation, biochemical, fluorescence polarization, human (AID 493032;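 active = average inhibition over triplicate runs above the hit cutoff set in the earlier primary screen, cut at about 25% in these data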;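 also: 0% = enzyme with DMSO and 100% = wells lacking PAFAH1B3 protein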); settings: recombinant PAFAH1B3, FP-Rh activity-based probe, at 3.39 µM, stronger effect = higher value
# Chain of Platelet-activating factor acetylhydrolase IB subunit alpha1 (Homo sapiens) (Q15102 whole entry, looked up): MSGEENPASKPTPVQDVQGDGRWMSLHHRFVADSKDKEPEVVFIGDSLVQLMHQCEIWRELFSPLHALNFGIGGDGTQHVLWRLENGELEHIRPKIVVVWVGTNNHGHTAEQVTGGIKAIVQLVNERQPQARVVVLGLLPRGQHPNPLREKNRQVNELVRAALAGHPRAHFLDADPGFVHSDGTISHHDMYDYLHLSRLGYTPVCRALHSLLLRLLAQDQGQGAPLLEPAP
# [12] = biological target: Photoreceptor-specific nuclear receptor (Homo sapiens) (UniProt Q9Y5X4); assay: NR2E3 agonist confirmation in cells, cell-based, luminescence, CHO-S two-hybrid (AID 624378;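 active = average inhibition above a cutoff equal to the mean inhibition of all tested compounds plus one SD, cut at about 70% in these data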;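 also: 0% = DMSO in NR2E3 cells and 100% = DMSO in cells lacking NR2E3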); settings: CHO-S mammalian two-hybrid NR2E3-NCOR, luciferase luminescence; at 3.98 µM; stronger effect = higher value
# Chain of Photoreceptor-specific nuclear receptor (Homo sapiens) (Q9Y5X4 whole entry, looked up, the tested form may be a part): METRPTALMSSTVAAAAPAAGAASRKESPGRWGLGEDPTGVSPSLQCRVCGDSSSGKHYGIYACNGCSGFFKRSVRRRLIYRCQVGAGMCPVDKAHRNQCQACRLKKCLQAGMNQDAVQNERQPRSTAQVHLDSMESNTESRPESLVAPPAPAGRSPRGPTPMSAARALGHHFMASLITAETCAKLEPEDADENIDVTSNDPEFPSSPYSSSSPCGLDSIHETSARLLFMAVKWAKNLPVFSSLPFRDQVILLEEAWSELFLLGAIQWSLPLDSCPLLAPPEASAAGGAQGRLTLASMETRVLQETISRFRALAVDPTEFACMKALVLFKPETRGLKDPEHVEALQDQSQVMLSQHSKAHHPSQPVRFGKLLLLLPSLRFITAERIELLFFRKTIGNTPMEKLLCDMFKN
# [13] = GAL4-VP16 reporter modulators, confirmation, counter-screen for NR2E3 agonist project, cell-based, luminescence, CHO-S, high throughput (AID 624379;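 active = mean inhibition above a cutoff equal to the average over all tested compounds plus one standard deviation, cut at about 70% in these data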;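 also: luciferase from a UAS reporter driven by GAL4-VP16 transactivation; 0% = DMSO with VP16-transfected cells and 100% = DMSO with cells lacking VP16; higher means less reporter light so more repression of VP16 activity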); settings: CHO-S GAL4-VP16 luciferase reporter, at 3.98 µM, stronger effect = higher value
# [14] = Gal4-VP16 luciferase reporter inhibitors, counter-screen for COUP-TFII antagonist project, cell-based, luminescence, HEK293 (AID 687007; in the data active = inhibition above about 13%); settings: at 8.5 µM, stronger effect = higher value
# [15] = biological target: COUP transcription factor 2 (Homo sapiens) (UniProt P24468); assay: NR2F2 transcriptional activity inhibitors, confirmation, cell-based, luciferase reporter, HEK293, triplicate (AID 687008;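 active = mean inhibition over three repeats above a set limit taken from the earlier primary screen, cut at about 38% in these data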;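 also: 100% = cells given the luciferase reporter alone without the COUP-TF2 vector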); settings: HEK293 NGFI-A luciferase reporter, luminescence; at 8.5 µM; stronger effect = higher value
# Chain of COUP transcription factor 2 (Homo sapiens) (P24468 whole entry, looked up): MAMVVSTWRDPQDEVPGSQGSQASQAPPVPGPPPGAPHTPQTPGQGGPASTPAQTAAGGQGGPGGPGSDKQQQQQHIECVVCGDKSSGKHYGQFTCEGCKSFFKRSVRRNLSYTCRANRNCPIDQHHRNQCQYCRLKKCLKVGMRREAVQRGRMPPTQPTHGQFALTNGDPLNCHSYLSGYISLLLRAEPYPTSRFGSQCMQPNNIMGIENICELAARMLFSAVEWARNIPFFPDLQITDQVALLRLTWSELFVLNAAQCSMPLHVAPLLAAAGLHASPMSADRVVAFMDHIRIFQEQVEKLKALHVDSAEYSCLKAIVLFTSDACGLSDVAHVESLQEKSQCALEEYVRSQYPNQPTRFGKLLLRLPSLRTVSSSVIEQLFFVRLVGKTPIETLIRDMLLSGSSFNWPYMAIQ
smiles,measurement,setting,value
Oc1c(Br)cc(/C=N/NC(=S)NCC2CCCO2)cc1Br (stereo not given),inhibition,[1],36.3% (active)
CC1(OC(=O)C2CCCC2)C(=O)C=C2C=C(c3ccc(C#N)cc3)OC=C2C1=O (stereo not given),inhibition,[1],53.2% (active)
COC(=O)c1cc(S(=O)(=O)Nc2ccc(C)c(F)c2)c[nH]1,inhibition,[1],24.1%
Cc1ccc(/C=N/NC(=O)c2cc3ccccc3cc2O)o1,inhibition,[1],9.89%
same,inhibition,[2],38.8% (active)
CC(C)C1N=C2c3ccccc3N=C(SCC(=O)c3ccc(O)c(O)c3)N2C1=O (stereo not given),inhibition,[1],54.5% (active)
same,inhibition,[2],57% (active)
Cc1cc(C(=O)CSc2nc(N)cc(=O)[nH]2)c(C)n1CCc1ccc(Cl)cc1,inhibition,[1],74.3% (active)
same,inhibition,[3],13.4%
COC(=O)c1ccc(C(NC(=O)OCc2ccccc2)/C(C)=C/[C@@H](C)C(=O)NCc2ccc(OC)c(OC)c2)cc1 (stereo not given in full),inhibition,[1],36% (active)
Nc1c(C(=O)c2cccs2)sc2nsc(SCCN3CCCCC3)c12,inhibition,[4],54.9% (active)
same,inhibition,[5],18.4%
same,inhibition,[6],31.7% (active)
same,inhibition,[7],27.5%
same,inhibition,[8],10.9% (active)
same,inhibition,[9],19.8%
same,inhibition,[10],36.9% (active)
CN(C)S(=O)(=O)c1cccc(-c2nn(-c3ccccc3)cc2/C=C2\SC(=S)N(CC(=O)O)C2=O)c1,inhibition,[1],40.4% (active)
same,inhibition,[3],2.15%
O=C(N/N=C/c1ccc(OC(=O)c2ccccc2Cl)cc1)c1ccc(O)cc1,inhibition,[4],4.51%
same,inhibition,[5],6.4%
O=C(/C=C(O)/C=C/c1ccc(O)cc1)/C=C/c1ccc(O)cc1,inhibition,[4],50% (active)
same,inhibition,[5],7.11%
same,inhibition,[11],31.6% (active)
same,inhibition,[6],39.7% (active)
same,inhibition,[7],42.9%
same,inhibition,[8],6.33%
same,inhibition,[9],64.2% (active)
same,inhibition,[10],65.5% (active)
COc1cccc(/C=N/NC(=O)c2[nH]nc3c2CCc2ccccc2-3)c1O,inhibition,[1],38.9% (active)
Fc1ccc2[nH]c3c(N4CCSCC4)ncnc3c2c1,inhibition,[4],7.91%
same,inhibition,[5],49.2% (active)
same,inhibition,[12],84.4% (active)
same,inhibition,[13],63.2%
same,inhibition,[14],4.31%
same,inhibition,[15],48% (active)
COc1cccc(CNC(=O)CCC2CCCN(C(=O)c3ccc(F)c(Cl)c3)C2)c1 (stereo not given),inhibition,[1],17.2%
O=C(Nc1nc(-c2ccco2)c(-c2ccco2)s1)c1ccco1,inhibition,[1],17.3%
Cc1cc(Cl)ccc1OCCCC(=O)NCc1ccncc1,inhibition,[4],7.81%
same,inhibition,[5],14.7%
